The source made the active and inactive calls. Unless noted, how the calls were made is not given here.
Experiments:
[1] = anti-His antibody binders, primary screen, artefact control for SMM control protein annotation, biochemical, small-molecule microarray, 635 nm fluorescence (AID 1128); conditions: anti-His Alexa647 antibody binding, higher = more signal;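 further: score merges feature fluorescence with signal-to-noise for each printed compound spot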
[2] = tested on: Human papillomavirus type 1a E7 protein (residues 1-88); test: HPV1a E7 small-molecule binders, primary screen, biochemical, small-molecule microarray, residues 1-88, 635 nm (AID 1129); conditions: small-molecule microarray binding, fluorescence 635 nm; higher = more signal
[3] = target: Focal adhesion kinase 1 (Homo sapiens) (UniProt Q05397); test: small-molecule microarray binders of FAK, primary screen, biochemical, 635/667 nm fluorescence, BSA, DTT (AID 1130); conditions: PTK2 binding, 635 nm fluorescence, higher = more signal;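 further: composite of spot emission at 667 nm and signal to noise over triplicate slides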
Chain of Focal adhesion kinase 1 (Homo sapiens) (Q05397 whole entry, looked up): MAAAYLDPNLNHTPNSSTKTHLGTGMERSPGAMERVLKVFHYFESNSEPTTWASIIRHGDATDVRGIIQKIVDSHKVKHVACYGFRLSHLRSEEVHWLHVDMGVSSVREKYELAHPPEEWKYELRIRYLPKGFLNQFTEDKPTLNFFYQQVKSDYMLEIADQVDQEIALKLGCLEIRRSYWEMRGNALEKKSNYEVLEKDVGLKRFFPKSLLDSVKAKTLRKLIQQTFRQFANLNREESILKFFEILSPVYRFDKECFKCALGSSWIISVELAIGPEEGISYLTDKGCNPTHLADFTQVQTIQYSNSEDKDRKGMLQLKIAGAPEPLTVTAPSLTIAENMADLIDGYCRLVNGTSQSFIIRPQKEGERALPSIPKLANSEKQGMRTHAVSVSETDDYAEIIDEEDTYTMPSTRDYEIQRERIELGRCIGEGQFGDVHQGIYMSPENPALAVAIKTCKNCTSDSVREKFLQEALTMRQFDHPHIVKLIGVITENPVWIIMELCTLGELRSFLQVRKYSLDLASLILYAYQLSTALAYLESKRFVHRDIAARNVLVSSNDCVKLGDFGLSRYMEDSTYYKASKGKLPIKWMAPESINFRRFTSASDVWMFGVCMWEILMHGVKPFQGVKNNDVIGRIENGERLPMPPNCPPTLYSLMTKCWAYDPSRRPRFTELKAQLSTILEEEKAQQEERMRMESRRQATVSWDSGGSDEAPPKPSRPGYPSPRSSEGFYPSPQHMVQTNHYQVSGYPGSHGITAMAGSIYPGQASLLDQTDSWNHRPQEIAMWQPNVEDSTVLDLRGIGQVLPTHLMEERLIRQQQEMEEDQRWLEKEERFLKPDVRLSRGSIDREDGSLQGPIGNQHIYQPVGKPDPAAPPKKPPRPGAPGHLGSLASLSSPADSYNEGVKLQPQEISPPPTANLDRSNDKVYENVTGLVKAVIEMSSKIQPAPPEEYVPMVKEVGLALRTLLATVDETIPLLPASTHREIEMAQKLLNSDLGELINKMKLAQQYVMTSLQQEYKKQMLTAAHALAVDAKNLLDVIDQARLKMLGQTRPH

[4] = tested on: Fibrinogen (Alexa647-labelled); test: fibrinogen binders on compound microarrays, profiling panel, artefact control for SMM control-protein annotation, biochemical, small-molecule microarray, 635/667 nm fluorescence (AID 1131); conditions: fibrinogen-A647 binding fluorescence, higher = more signal;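 further: z-score merges 667 nm fluorescence with per-spot signal-to-noise over triplicate slides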
[5] = target: Follistatin (Homo sapiens) (UniProt P19883); test: follistatin binders on small-molecule microarrays, primary screen, biochemical, small-molecule microarray, 635/667 nm fluorescence (AID 1132); conditions: FST binding, 635 nm fluorescence, higher = more signal
Chain of Follistatin (Homo sapiens) (P19883 whole entry, looked up): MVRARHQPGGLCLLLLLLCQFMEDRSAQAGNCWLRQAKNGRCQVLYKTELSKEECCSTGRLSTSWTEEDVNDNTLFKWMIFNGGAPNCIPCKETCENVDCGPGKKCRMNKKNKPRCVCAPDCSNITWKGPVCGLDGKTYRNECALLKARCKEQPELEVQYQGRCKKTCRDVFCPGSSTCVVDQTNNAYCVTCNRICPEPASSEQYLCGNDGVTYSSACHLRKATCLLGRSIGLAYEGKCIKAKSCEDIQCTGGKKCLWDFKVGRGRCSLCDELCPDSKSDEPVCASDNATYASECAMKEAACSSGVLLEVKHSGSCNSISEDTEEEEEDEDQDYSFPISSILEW

[6] = target: Fibroblast growth factor 2 (Homo sapiens) (UniProt P09038); test: FGF2 binders on small-molecule microarrays, primary screen, biochemical, small-molecule microarray, 635/667 nm fluorescence (AID 1133); conditions: small-molecule microarray binding, FGF2, fluorescence 635/667; higher = more signal
Chain of Fibroblast growth factor 2 (Homo sapiens) (P09038 whole entry, looked up): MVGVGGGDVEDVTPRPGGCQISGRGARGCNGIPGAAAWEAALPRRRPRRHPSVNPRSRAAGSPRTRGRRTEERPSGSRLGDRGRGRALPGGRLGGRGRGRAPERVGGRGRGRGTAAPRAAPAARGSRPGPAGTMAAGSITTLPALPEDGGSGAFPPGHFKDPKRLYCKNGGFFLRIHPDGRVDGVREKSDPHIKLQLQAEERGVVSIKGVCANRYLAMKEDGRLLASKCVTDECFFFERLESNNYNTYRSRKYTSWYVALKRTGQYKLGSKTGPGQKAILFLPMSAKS

[7] = mitochondrial membrane potential change in A549 cells, profiling panel, cell-based, JC-1 fluorescence, basal, 24 h, 100 nL (AID 1138); conditions: higher = more signal;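 further: A549 lung adenocarcinoma cells under basal conditions with no added stimulus; test concentration not given here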
Lefty1 = Lefty1 binders on small-molecule microarrays, primary screen, biochemical, small-molecule microarray, 635/667 nm fluorescence (AID 1139); conditions: small-molecule microarray binding, fluorescence 635/667; higher = more signal
[8] = tested on: wheat germ agglutinin (Triticum aestivum), Alexa647-labelled; test: wheat germ agglutinin binders on compound microarrays, profiling panel, artefact control for SMM control-protein annotation, biochemical, small-molecule microarray, 635/667 nm fluorescence (AID 1140); conditions: WGA-A647 binding, 635 nm fluorescence, higher = more signal;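 further: score merges 667 nm feature emission with signal to noise over triplicate slides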
[9] = target: Luciferin 4-monooxygenase (Photinus pyralis) (UniProt P08659); test: firefly luciferase enzyme inhibitors, primary screen, biochemical, luminescence, purified enzyme, 2006 set (AID 1141); conditions: SteadyGlo luminescence, 30 min, higher = more signal, called active from +8 up or from −8 down;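 further: cell-free assay with purified firefly luciferase at 100 ng per well in PBS; test concentration not given here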
Chain of Luciferin 4-monooxygenase (Photinus pyralis) (P08659 whole entry, looked up): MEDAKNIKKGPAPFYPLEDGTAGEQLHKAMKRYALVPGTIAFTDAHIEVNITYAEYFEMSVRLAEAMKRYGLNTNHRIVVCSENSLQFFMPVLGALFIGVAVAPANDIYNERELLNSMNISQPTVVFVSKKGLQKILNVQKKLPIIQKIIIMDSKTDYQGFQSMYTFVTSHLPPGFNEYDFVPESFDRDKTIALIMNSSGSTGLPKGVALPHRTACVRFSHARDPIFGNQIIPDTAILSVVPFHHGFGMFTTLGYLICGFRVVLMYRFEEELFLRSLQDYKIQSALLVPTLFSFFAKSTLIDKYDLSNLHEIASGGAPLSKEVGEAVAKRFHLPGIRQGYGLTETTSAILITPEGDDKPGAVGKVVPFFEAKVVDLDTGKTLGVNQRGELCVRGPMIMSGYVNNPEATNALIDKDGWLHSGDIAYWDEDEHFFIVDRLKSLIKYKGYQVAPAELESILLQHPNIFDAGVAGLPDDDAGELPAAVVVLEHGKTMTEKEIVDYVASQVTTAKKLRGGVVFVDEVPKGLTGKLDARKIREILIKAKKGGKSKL

[10] = tested on: Wnt5a (protein binding on small-molecule microarray); test: Wnt5a binders on small-molecule microarray, primary screen, biophysical, 635/667 nm fluorescence (AID 1142); conditions: 635 nm fluorescence, higher = more signal;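 further: fluorescence read at 667 nm with signal to noise per printed feature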
[11] = cell viability in Huh7 cells, primary screen, cytotoxicity control for HCV replication inhibitor project, CellTiter-Glo luminescence, basal, 48 h (AID 1143); conditions: Huh7 HCV replicon, higher = more signal, called active from +8 up or from −8 down;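 further: Huh7 hepatoma cells carrying a hepatitis C replication reporter with no stimulus; test concentration not given here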
[12] = P. aeruginosa biofilm formation inhibitors, primary screen, PAO1 strain, BacTiter-Glo luminescence, LB-PBS (AID 1144); conditions: 12 h, higher = more signal
[13] = CREB reporter modulators without forskolin, primary screen, cell-based, PC12, CRE-LacZ reporter, unstimulated (AID 1145); conditions: no forskolin, luminescence, 4.5 h, higher = more signal, called active from +8 up or from −8 down
[14] = CREB reporter modulators under forskolin, primary screen, cell-based, PC12, CRE-LacZ reporter, forskolin-stimulated (AID 1146); conditions: luminescence, 4.5 h, higher = more signal, called active from +8 up or from −8 down;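 further: PC12 cells with 6xCRE LacZ reporter stimulated by forskolin 10 µM; beta-galactosidase reporter signal reflecting CREB driven transcription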
[15] = target: Streptavidin (Streptomyces avidinii) (UniProt P22629); test: streptavidin binders on small-molecule microarray, primary screen, artefact control for SMM compound annotation, biophysical, 635/667 nm fluorescence (AID 1147); conditions: streptavidin binding, higher = more signal;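 further: signal reflects streptavidin binding to arrayed compounds as a control protein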
Chain of Streptavidin (Streptomyces avidinii) (P22629 whole entry, looked up): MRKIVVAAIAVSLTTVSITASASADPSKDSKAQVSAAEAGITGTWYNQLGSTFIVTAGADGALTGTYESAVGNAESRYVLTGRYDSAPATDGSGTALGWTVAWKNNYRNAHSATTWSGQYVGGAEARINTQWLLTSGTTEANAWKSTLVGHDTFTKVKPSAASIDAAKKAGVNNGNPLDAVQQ

[16] = small-molecule binders of probe aInhba, primary screen, biochemical, small-molecule microarray, 635/667 nm fluorescence (AID 1148); conditions: higher = more signal;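 further: score merges 667nm spot fluorescence with signal-to-noise for antibody binding to printed compounds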
Torsin-1A (Homo sapiens) [17] = target: Torsin-1A (Homo sapiens) (UniProt O14656); test: torsin A binders from cell lysate, primary screen, small-molecule microarray, wild-type, 635/667 nm (AID 1149); conditions: COS7 hTOR1A-WT lysate, 635 nm fluorescence, higher = more signal
Chain of Torsin-1A (Homo sapiens) (O14656 whole entry, looked up): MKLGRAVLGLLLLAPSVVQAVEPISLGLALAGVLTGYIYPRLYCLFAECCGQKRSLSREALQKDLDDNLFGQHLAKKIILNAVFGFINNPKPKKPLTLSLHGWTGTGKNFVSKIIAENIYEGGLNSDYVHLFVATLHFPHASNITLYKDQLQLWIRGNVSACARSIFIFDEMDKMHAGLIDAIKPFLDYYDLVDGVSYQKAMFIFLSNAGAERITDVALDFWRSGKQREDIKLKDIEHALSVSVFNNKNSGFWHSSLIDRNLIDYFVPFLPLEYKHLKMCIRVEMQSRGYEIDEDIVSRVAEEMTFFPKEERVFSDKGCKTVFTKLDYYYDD

Torsin-1A (Homo sapiens) [18] = target: Torsin-1A (Homo sapiens) (UniProt O14656); test: small-molecule binders of mutant TOR1A in lysate, primary screen, cell lysate, small-molecule microarray, COS7 lysate, 635/667 nm fluorescence (AID 1150); conditions: COS7 hTOR1A mutant lysate, 635 nm fluorescence, higher = more signal;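 further: score pools 667 nm emission and signal to noise measuring lysate protein binding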
[19] = tested on: Sonic hedgehog protein (Shh); test: small-molecule binders of Shh protein, primary screen, biochemical, small-molecule microarray, 635/667 nm fluorescence (AID 1151); conditions: small-molecule microarray binding, 635 nm fluorescence; higher = more signal;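 further: Shh protein binding to compounds spotted on small-molecule microarray slides; score combines spot fluorescence intensity with signal-to-noise across triplicate slides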

| SMILES | composite z-score [1] | composite z-score [2] | composite z-score [3] | composite z-score [4] | composite z-score [5] | composite z-score [6] | z-score [7] | composite z-score (Lefty1) | composite z-score [8] | z-score [9] | composite z-score [10] | z-score [11] | z-score [12] | z-score [13] | z-score [14] | composite z-score [15] | composite z-score [16] | composite z-score (Torsin-1A (Homo sapiens) [17]) | composite z-score (Torsin-1A (Homo sapiens) [18]) | composite z-score [19] |
| --- | --- | --- | --- | --- | --- | --- | --- | --- | --- | --- | --- | --- | --- | --- | --- | --- | --- | --- | --- | --- |
| COc1ccc([Si](C)(C)[C@@H]2[C@@H](CC(=O)N3Cc4ccccc4C[C@H]3CO)O[C@]3(C(=O)N(Cc4cccc(N5CCCCC5=O)c4)c4ccccc43)[C@H]2C)cc1 | 1.02 | 1.13 | 0.739 | 0.641 | 1.36 | 1.57 | -0.96 | 1.5 | 0.676 | 0.227 (inactive) | 0.41 | -3.71 (inactive) | 0.723 (inactive) | 1.88 (inactive) | -0.136 (inactive) | 0.287 | 0.17 | 0.652 | 0.101 | 1.76 |
| Cc1ccc(S[C@]2(C(=O)NCC(C)C)CC(=O)N(C3CCCCC3)[C@@H]2c2ccc(CO)cc2I)cc1 | 0.464 | 1.17 | 0.558 | 0.166 | 0.0905 | -0.284 | 1.28 | 0.0839 | 0.752 | 1.22 (inactive) | 0.249 | -4.87 (inactive) | -0.88 (inactive) | -0.619 (inactive) | 0.413 (inactive) | 0.411 | -0.0259 | 0.314 | 0.289 | 0.104 |
| C=CCC(OC(C)=O)[C@@H]1[C@@H](N(Cc2cc3ccccc3o2)C(=O)Cc2ccc(OC)cc2)c2cc(OCCCO)ccc2N1C(=O)c1ccc(-c2ccccc2)cc1 (stereo not given in full) | -0.316 | -0.313 | 0.107 | -0.203 | 0.352 | 0.133 | 0.94 | -0.492 | -0.272 | -0.52 (inactive) | 0.0628 | -0.279 (inactive) | -0.866 (inactive) | 2.47 (inactive) | -0.362 (inactive) | 0.215 | 0.105 | 0.176 | 0.262 | 0.0275 |
| CN(C)CCCCNC(=O)[C@H]1C[C@H]2C(=O)N[C@@H](CCCC[N+](C)(C)C)C(=O)N2[C@H]1c1cccc(OCCO)c1 | 1.06 | 0.809 | 0.373 | 0.54 | 1.35 | 1.67 | -0.312 | 1.35 | 0.115 | 0.53 (inactive) | 0.446 | -0.255 (inactive) | -1.16 (inactive) | -0.659 (inactive) | -0.197 (inactive) | 0.773 | 0.0228 | 1.04 | 1.01 | 2.01 |
| O=C1C2C=CC(C(O)c3ccc(Br)cc3)N(Nc3ccccc3)C2C(=O)N1c1ccccc1 (stereo not given) | 0.0876 | 1.14 | 0.081 | 0.572 | 0.52 | -0.364 | 0.0103 | -0.51 | 1.09 | 0.296 (inactive) | -0.0007 | 0.198 (inactive) | -0.95 (inactive) | 0.24 (inactive) | 0.35 (inactive) | 1.47 | 0.147 | -0.0004 | -0.0172 | -0.146 |
| COC(=O)C(CC#Cc1ccc2c(c1)[C@]1(C(=O)N2)[C@H](C(=O)N2CCc3cc(OC)c(OC)cc3C2)[C@H]2C(=O)O[C@H](c3ccccc3)[C@H](c3ccccc3)N2[C@@H]1c1ccc(O)cc1)C(=O)OC | 2.77 | 1.22 | 0.695 | 0.867 | 1.49 | 1.84 | -1.48 | 1.14 | 0.664 | 8.96 (active) | 0.746 | -3.3 (inactive) | -1.21 (inactive) | 0.0384 (inactive) | -1.12 (inactive) | 0.112 | 0.263 | 0.644 | 0.694 | 1.87 |
| CCOC(=O)C1=CCC(c2cccc(Cl)c2)O1 (stereo not given) | 0.433 | 0.54 | -0.192 | 0.2 | -0.0085 | -0.505 | -1.14 | -0.0196 | 0.225 | 1.7 (inactive) | -0.0719 | -4.6 (inactive) | -1.23 (inactive) | -0.471 (inactive) | 0.0691 (inactive) | -0.164 | 0.0541 | 0.368 | 0.263 | -0.549 |
| Cc1ccc(S[C@]2(C(=O)O)CC(=O)N(Cc3ccccc3C(F)(F)F)[C@@H]2c2ccc(CO)cc2)cc1 | -0.916 | -0.543 | 0.0068 | -0.772 | -0.238 | -1.18 | 0.391 | -1.27 | -0.475 | 0.989 (inactive) | -0.297 | 0.455 (inactive) | 0.231 (inactive) | 0.0279 (inactive) | -0.369 (inactive) | -0.655 | -0.113 | 0.0183 | 1.46 | -1.1 |
| O=C1NC(=O)C2C1C=CC(C(O)c1ccc(-c3ccccc3)s1)N2Nc1ccccn1 (stereo not given) | 0.322 | 0.642 | 0.0118 | 0.347 | 0.689 | 0.0993 | 0.291 | 0.0042 | 0.807 | -0.86 (inactive) | 0.368 | 0.429 (inactive) | -0.505 (inactive) | -0.329 (inactive) | 0.0978 (inactive) | 0.45 | -0.0662 | 0.351 | 0.898 | -0.0564 |

— PubChem BioAssay
